From PubChem BioAssay (Tox21)
Several values for one entry are separate records, joined by “and”; a condition that tells them apart may be missing. Equal values may be shown once. Inconclusive results are not listed. Where a call stands in place of a potency, no number is given. A structure can be active in one record and inactive in another. Activity calls are given as the source filed them. Unless noted, calls come from the whole dose curve; as a rule, active = well fitted curve in the direction sought with a large enough effect in the repeat runs; inconclusive = weak or mixed curves; inactive = no such curve, though single readings can be large; an effect the other way counts as inactive or inconclusive.

How the values were obtained:
[1] = Caspase-3/7 induction in CHO-K1 cells by small molecules, qHTS cell viability counter screen (AID 1346979); note: nearly all actives have a fitted effect of over 35% in size; note: potency is the fitted concentration of half-maximal effect
Method in brief: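 Seeding: 1,500 CHO-K1 cells/well. Rest: 5hr, 37C. Treatment: compounds in DMSO, 16hr. Read: CellTiter-Fluor, 1hr, fluorescence.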

[2] = Caspase-3/7 induction in CHO-K1 cells by small molecules, qHTS assay (AID 1346980); note: nearly all actives have a fitted effect of over 15% in size; note: potency is the fitted concentration of half-maximal effect
Method in brief: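 Luminescent Caspase-Glo 3/7 read (30min, room temperature) quantified apoptosis induction. Cells were wild-type CHO-K1, treated with compound for 17hr at 37 C and 5% CO2.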

[3] = Caspase-3/7 induction in HepG2 cells by small molecules, qHTS cell viability counter screen (AID 1346981); note: nearly all actives have a fitted effect of over 30% in size; note: potency is the fitted concentration of half-maximal effect
Method in brief: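 Steps: seed 2,000 HepG2 cells per well; incubate 5 hr at 37 C; pin-add compounds in DMSO; incubate 16 hr; add CellTiter-Fluor; after 1 hr at 37 C and 5% CO2, read fluorescence.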

[4] = molecular target: Nuclear receptor subfamily 1 group I member 2 (Homo sapiens) (UniProt O75469); test: Human pregnane X receptor (PXR) small molecule agonists, qHTS assay (AID 1346982); note: nearly all actives have a fitted effect of over 35% in size; note: potency is the fitted concentration of half-maximal effect
Chain of Nuclear receptor subfamily 1 group I member 2 (Homo sapiens) (O75469 whole entry, looked up): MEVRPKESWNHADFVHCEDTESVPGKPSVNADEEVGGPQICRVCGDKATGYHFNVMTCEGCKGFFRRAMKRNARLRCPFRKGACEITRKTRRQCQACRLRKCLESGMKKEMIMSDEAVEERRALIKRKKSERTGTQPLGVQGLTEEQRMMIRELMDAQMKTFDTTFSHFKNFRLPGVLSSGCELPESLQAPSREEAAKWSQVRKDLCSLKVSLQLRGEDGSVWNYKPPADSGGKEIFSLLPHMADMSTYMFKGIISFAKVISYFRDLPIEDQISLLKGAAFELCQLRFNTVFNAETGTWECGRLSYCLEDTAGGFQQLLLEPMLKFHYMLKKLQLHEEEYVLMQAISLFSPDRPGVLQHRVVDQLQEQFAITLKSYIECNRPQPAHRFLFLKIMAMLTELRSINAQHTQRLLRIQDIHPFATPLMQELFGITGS
Method in brief: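 Agonist mode qHTS: PXR-Luc HepG2 cells plated 5 hr before DMSO-dissolved compounds were pinned in, cultured 24 hr at 37 C, 5% CO2; ONE-Glo luminescence readout.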

[5] = molecular target: Acetylcholinesterase (Homo sapiens) (UniProt P22303); test: Acetylcholinesterase (AChE) small molecule antagonists: colormetric cell-based qHTS assay (AID 1347395; calls by dose curve; note: nearly all actives have a fitted effect of over 30% in size; note: potency is the fitted concentration of half-maximal effect)
Chain of Acetylcholinesterase (Homo sapiens) (P22303 whole entry, looked up): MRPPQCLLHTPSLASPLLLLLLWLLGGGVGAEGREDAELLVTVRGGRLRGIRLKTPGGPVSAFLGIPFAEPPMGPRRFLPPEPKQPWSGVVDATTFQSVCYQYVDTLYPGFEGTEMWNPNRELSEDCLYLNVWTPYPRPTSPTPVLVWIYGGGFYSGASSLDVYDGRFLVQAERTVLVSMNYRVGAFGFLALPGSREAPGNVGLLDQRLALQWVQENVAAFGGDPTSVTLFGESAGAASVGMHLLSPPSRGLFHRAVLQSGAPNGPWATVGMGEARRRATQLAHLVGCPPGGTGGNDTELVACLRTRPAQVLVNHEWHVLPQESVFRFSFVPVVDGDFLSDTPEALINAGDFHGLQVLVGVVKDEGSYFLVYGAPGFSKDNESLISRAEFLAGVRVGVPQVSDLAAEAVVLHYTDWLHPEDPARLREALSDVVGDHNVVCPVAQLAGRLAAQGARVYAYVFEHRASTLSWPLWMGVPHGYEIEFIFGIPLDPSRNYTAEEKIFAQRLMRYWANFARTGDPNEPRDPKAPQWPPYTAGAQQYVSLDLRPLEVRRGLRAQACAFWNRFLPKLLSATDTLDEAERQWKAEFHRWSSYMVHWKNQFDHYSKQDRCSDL
Method in brief: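 Quantitative HTS in attached SH-SY5Y cells: 30 min compound exposure, then 90 min with acetylthiocholine and DTNB at 37 C; colour from thiocholine reports AChE activity.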

[6] = molecular target: Acetylcholinesterase (Homo sapiens) (UniProt P22303); test: Acetylcholinesterase (AChE) small molecule antagonists: enzyme-based qHTS assay (AID 1347397; calls by dose curve; note: nearly all actives have a fitted effect of over 55% in size; note: potency is the fitted concentration of half-maximal effect); conditions: Potency: AChE enzyme activity inhibition
Method in brief: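 Absorbance-based detection of thiocholine with DTNB served as the read-out. Recombinant human AChE was exposed to compound for 30 min at RT before a 10 min RT incubation with acetylthiocholine.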

[7] = Caspase-3/7 induction in HepG2 cells by small molecules, qHTS assay (AID 1346978); note: nearly all actives have a fitted effect of over 15% in size
Method in brief: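 Caspase-3/7 induction was measured by Caspase-Glo 3/7 luminescence (30 min, room temperature) after a 17 hr compound exposure of wild-type HepG2 cells seeded at 2,000 per well and pre-incubated 5 hr.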

[8] = molecular target: Nuclear receptor subfamily 1 group I member 2 (Rattus norvegicus) (UniProt Q9R1A7); test: Rat pregnane X receptor (rPXR) activation by small molecules, qHTS assay (AID 1346983); conditions: rPXR luciferase reporter cells, One-Glo luminescence, 24 h; max activation: stronger effect = higher value; note: nearly all actives have a fitted effect of over 20% in size
Chain of Nuclear receptor subfamily 1 group I member 2 (Rattus norvegicus) (Q9R1A7 whole entry, looked up): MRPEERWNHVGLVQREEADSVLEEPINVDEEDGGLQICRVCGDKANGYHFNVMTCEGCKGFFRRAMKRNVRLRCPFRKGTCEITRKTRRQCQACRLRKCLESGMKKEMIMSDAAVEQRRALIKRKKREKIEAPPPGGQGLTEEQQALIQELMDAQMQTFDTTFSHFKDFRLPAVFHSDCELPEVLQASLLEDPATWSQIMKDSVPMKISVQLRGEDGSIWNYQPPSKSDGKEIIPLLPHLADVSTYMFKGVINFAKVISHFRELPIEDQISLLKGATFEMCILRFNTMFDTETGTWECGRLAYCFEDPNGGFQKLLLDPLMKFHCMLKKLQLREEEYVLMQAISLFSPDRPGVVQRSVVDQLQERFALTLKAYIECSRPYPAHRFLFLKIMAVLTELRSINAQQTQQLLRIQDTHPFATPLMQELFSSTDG
Method in brief: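 Luminescent readout (One-Glo luciferase, 30 min room temperature) followed 24 hr compound treatment at 37 C of rPXR cells plated 2,000 per well and preincubated 5hr; qHTS format with compounds delivered in DMSO.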

[9] = molecular target: Nuclear receptor subfamily 1 group I member 2 (Homo sapiens) (UniProt O75469); test: Human pregnane X receptor (PXR) activation by small molecules, qHTS assay (AID 1346985); note: nearly all actives have a fitted effect of over 40% in size
Method in brief: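 DPX-2 cells (HepG2 co-transfected with a PXR response element and a CYP3A4-promoter luciferase construct) were seeded at 2,000 per well, rested 5 hr at 37C, then exposed to DMSO-dissolved compounds for 24 hr. Activation was read as luciferase luminescence.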

| SMILES | Potency [1] | Potency [2] | Potency [3] | Potency [4] | Potency [5] | Potency [6] | Potency [7] | max activation [8] | Potency [9] |
| --- | --- | --- | --- | --- | --- | --- | --- | --- | --- |
| Cc1cccc(OP(=O)(Oc2cccc(C)c2)Oc2cccc(C)c2)c1 | inactive | inactive | inactive | 30.6 µM (active) | inactive | inactive | – | – | – |
| Cc1cc(C(C)(C)c2cc(C)c(O)c(C)c2)cc(C)c1O | 59.1 µM (active) | inactive | 52.7 µM (active) | 33.2 µM (active) | inactive | inactive | – | – | – |
| O=C(O)COc1nc(Cl)c(Cl)cc1Cl | – | inactive | – | inactive | inactive | inactive | inactive | – | – |
| O=[N+]([O-])c1c2ccccc2cc2ccccc12 | – | inactive | – | 21.7 µM (active) | inactive | inactive | inactive | – | – |
| CC(C)(O)c1cnn2c(-c3ccc(F)c(-c4c(F)cccc4C#N)c3)cnc2n1 | – | inactive | – | 2.43 µM (active) | – | inactive | inactive | – | – |
| CCCCCCCCCCBr | inactive | inactive | inactive | inactive | inactive | inactive | – | – | – |
| CC(Cl)CN(C)C (configuration not stated) | inactive | inactive | inactive | inactive | inactive | inactive | – | – | – |
| CC(=O)[O-].[Tl+] | 43.5 µM (active) | inactive | inactive | – | – | – | – | – | – |
| CC1(c2ccc(Oc3ccccc3)cc2)OC(=O)N(Nc2ccccc2)C1=O (configuration not stated) | 6.9 µM (active) | inactive | 27.5 µM (active) | 21.8 µM (active) | inactive | inactive | – | – | – |
| CC[C@H]1C[C@@H]2C[C@H]3c4[nH]c5ccc(OC)cc5c4CCN(C2)[C@@H]13 | – | inactive | – | inactive | inactive | inactive | inactive | – | – |
| C[C@@H]1O[C@@H](O[C@H]2C[C@@H](O)[C@]3(CO)[C@H]4[C@H](O)C[C@]5(C)[C@@H](C6=CC(=O)OC6)CC[C@]5(O)[C@@H]4CC[C@]3(O)C2)[C@H](O)[C@H](O)[C@H]1O | inactive | inactive | inactive | inactive | inactive | inactive | – | 0.399% (inactive) and -3.08% (inactive) | inactive |
| BrCC(Br)c1ccccc1 (configuration not stated) | inactive | inactive | inactive | inactive | inactive | inactive | – | – | – |
| Cc1cc(SCc2sc(-c3ccc(C(F)(F)F)c(F)c3)nc2C)ccc1OCC(=O)O | – | inactive | – | 24.3 µM (active) | inactive | – | inactive | – | – |
| CS(=O)(=O)c1ccc(C(=O)C2C(=O)CCCC2=O)c([N+](=O)[O-])c1 | – | inactive | – | – | 27.2 µM (active) | – | inactive | – | – |
| C[C@@H]1O[C@@H](O[C@@H]2C=C3CC[C@@H]4[C@H](CC[C@]5(C)[C@@H](c6ccc(=O)oc6)CC[C@]45O)[C@@]3(C)CC2)[C@H](O)[C@H](O)[C@H]1O | – | inactive | – | inactive | inactive | inactive | inactive | -3.43% (inactive) | inactive |
| CC(C)OC(=O)C(O)(c1ccc(Cl)cc1)c1ccc(Cl)cc1 | – | – | inactive | 21.7 µM (active) | inactive | inactive | inactive | – | – |
| CSCCCN=C=S | inactive | inactive | inactive | inactive | inactive | inactive | – | – | – |
| C[C@]12CC[C@H]3[C@@H](CCC4=CC(=O)CC[C@@]43C)[C@@H]1CC[C@@H]2O | inactive | inactive | inactive | 27.1 µM (active) | inactive | inactive | – | – | – |
| CCOP(=O)(NC(C)C)Oc1ccc(SC)c(C)c1 (configuration not stated) | – | inactive | – | 7.7 µM (active) | 58.6 µM (active) | 84.4 µM (active) | inactive | – | – |
| Clc1ccc(C(c2ccccc2Cl)C(Cl)(Cl)Cl)cc1 (configuration not stated) | – | – | inactive | 34.6 µM (active) and inactive | inactive | inactive | inactive | – | – |
| COc1cccc2c1C(=O)c1c(O)c3c(c(O)c1C2=O)C[C@@](O)(C(=O)CO)CC3OC1CC(N2CCOC(OC)C2)C(O)C(C)O1 (some centres not stated) | 9.44 µM (active) | 0.168 µM (active) | 16.8 µM (active) | inactive | 12.3 µM (active) | – | – | – | – |
| Oc1c(Br)c(Br)c(Br)c(Br)c1Br | – | inactive | – | 61.5 µM (active) | inactive | inactive | inactive | – | – |
| O=[N+]([O-])c1cc([N+](=O)[O-])c2ccccc2c1 | – | inactive | – | – | – | inactive | inactive | – | – |
| Oc1ccc(C2(c3ccc(O)cc3)CCCCC2)cc1 | 57.9 µM (active) | inactive | 51.6 µM (active) | 13 µM (active) | inactive | inactive | – | – | – |
| CC(C)CC(C)(c1ccc(O)cc1)c1ccc(O)cc1 | 61.3 µM (active) and 61.1 µM (active) | inactive | 68.7 µM (active) and 61.1 µM (active) | 8.65 µM (active) and 13.7 µM (active) | inactive | – | – | – | – |
| Cc1cc(N=Nc2ccccc2C)ccc1N | 30.6 µM (active) and 61.1 µM (active) | inactive | 3.86 µM (active) and 686 nM (active) | 24.3 µM (active) and 30.6 µM (active) | inactive | inactive | – | – | – |
